This is an account of results in PubChem BioAssay AID868 (SRMLSC, 2007).

Among all 190,000 compounds or so, about 3,500 (1.8%) were called active. The full list was thinned out, with actives kept by preference. Unmarked numbers belong to inactive results.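 How the source made its calls: active means inhibition above a set limit, 3 SD over mean compound inhibition (cut at about 8.4% in these data); inactive means the rest.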

The experiment is described as follows: inhibitors of the yeast RAM network, primary screen, dse1pr::URA3 reporter, 5-FOA selection (AID 868).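 Further: 0% = DMSO-only wells with no growth and 100% = 10 µM 1-NA-PP1 full growth; inhibition rescues growth on 5-FOA so higher OD means more RAM inhibition.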 The note with it: S. cerevisiae dse1pr::URA3 reporter, 5-FOA growth OD615, 2 d; at 50 µM; hits give high values; analog-sensitive cbk1-as2 kinase mutant strain.
For orientation: inhibition means the drop in the measured response relative to a control, in per cent. Take `Cc1nn(C)c(C(=O)NNC(=S)NC2CCCCC2)c1Cl`: the inhibition was 0.28%.

With `CCOC(=O)c1sc2nc(C)nc(SCC(N)=O)c2c1C`, the inhibition was 1.57%.

`S=c1ccc2ccccc2[nH]1`: the inhibition was -0.88%.

Consider `Cc1ccc(C(=O)N/C(=C/c2cccs2)C(=O)NCC2CCCO2)cc1` (stereo not given), for which the inhibition was 0.13%.

In the case of `Cc1ccccc1-c1nc(CS(=O)(=O)CC(=O)N2CCc3ccccc3C2)c(C)o1`, the inhibition was 3.54%.

Turning to `O=C1Cc2ccccc2Sc2ccc(Cl)cc21`, the inhibition is 9.58% (active).

On to `Cc1ccc(-c2noc(CSc3nnc(-c4ccccc4)n3C)n2)cc1`, for which the inhibition is 2.09%.

As for `CN(C)S(=O)(=O)c1ccc(NC(=O)N2CCOCC2)cc1`, the inhibition is 0.13%.

Take `COc1ccc(C2CC(c3cccs3)=NN2C(=O)CSc2nncs2)cc1OC` (stereo not given): the inhibition is -0.13%.

In the case of `CCOc1ccc(/C=N/OCC(=O)NCc2cccs2)cc1`, the inhibition was 0.76%.

Regarding `COc1cc(C=O)c(Br)cc1OCC(=O)NCc1ccccc1`, the inhibition was 3.38%.

For `CN(c1ccccc1)c1ccc(/C=c2\s/c(=C(/C#N)C(=O)C(C)(C)C)n(Cc3ccco3)c2=O)cc1`, the inhibition is 22.5% (active).

Consider `COc1ccc([N+](=O)[O-])cc1NC(=O)CC1SC(=Nc2cccc(C)c2C)N(/N=C(\C)c2ccc(C)cc2)C1=O` (stereo not given), for which the inhibition is 9.07% (active).

For the molecule `CCOC(=O)/C(N=Nc1cc(C(=O)O)cc(C(=O)O)c1)=C(\O)CCl`, the inhibition is 0%.

On to `COc1ccc(O[C@H]2C=C[C@@H](c3ccccc3)O[C@@H]2CO/N=C/C[C@@H]2C=C[C@H](OC(C)=O)[C@@H](COC(C)=O)O2)cc1`, for which the inhibition was 13.9% (active).

As for `O=C(O)CSc1nnc(-c2ccc3c(c2)OCO3)n1-c1ccccc1`, the inhibition is 3.54%.

Turning to `CCOC(=O)c1c(C)nc2c(c1C)c(=O)oc1ccccc12`, the inhibition was 18.6% (active).

`COc1ccc(CCN(C)CCN2C(=O)c3ccccc3C2=O)cc1OC`: the inhibition was -0.11%.

For the molecule `CCOC(=O)CN(C)Cc1c[nH]c2ccccc12`, the inhibition is 4.1%.

Turning to `CN(CCc1cnn(C)c1)Cc1cn(C)nc1-c1ccccc1F`, the inhibition is 0.12%.

Take `CCC(CC)C(=O)Nc1ccc(S(=O)(=O)Nc2nccs2)cc1`: the inhibition is 1.58%.

For the molecule `COc1ccccc1NC(=O)CSc1nc2sc(C)c(C)c2c(=O)n1Cc1ccco1`, the inhibition was 4.61%.

For the molecule `CC(=O)c1c(Nc2ccccc2)sc(C(=O)c2ccccc2)c1C`, the inhibition is 13.4% (active).

`Cc1c(CN2CCCCC2)c(O)n(CCO)c(=O)c1C#N`: the inhibition is 1.68%.

Turning to `CC(C)(C)c1ccc(/C=C2\SC(=O)N=C2N)cc1`, the inhibition is 3.69%.

For `Cc1nc2c(C(=O)NCc3cccs3)cnn2c(C)c1Cc1ccc(F)cc1`, the inhibition was 1.27%.

As for `CCCC(NS(=O)(=O)c1ccc(OC)cc1)C(=O)O` (stereo not given), the inhibition is 0%.

For `COc1cc(OC)cc(C(=O)Nc2ccc(S(=O)(=O)Nc3cc(C)on3)cc2)c1`, the inhibition was 3.99%.

On to `COc1cccc(NC(=S)N(CCc2c(C)[nH]c3ccccc23)Cc2ccco2)c1`, for which the inhibition was 7.14%.

As to `O=C(CSc1nc(-c2ccco2)cc(C(F)(F)F)n1)NCc1cccs1`, the inhibition is 5.13%.

`Cc1cc(C)nc(NS(=O)(=O)c2ccc(N/C=C\C(=O)c3cccs3)cc2)n1`: the inhibition is 3.54%.

Take `Cc1cc(NS(=O)(=O)c2ccccc2)no1`: the inhibition was 1.83%.

Take `Cc1ccnc(NS(=O)(=O)c2ccc(NC(=O)c3ccc(S(=O)(=O)N(C)C)cc3)cc2)n1`: the inhibition is -0.41%.

With `Fc1ccc(CSc2nnc(-c3cc4c(s3)-c3ccccc3CC4)o2)cc1`, the inhibition is 22.2% (active).

As for `COc1ccc(Sc2nc(-c3ccccc3)ncc2OC)cc1`, the inhibition was 4.55%.

Consider `Cc1cc(C(=O)N/N=C/c2ccccc2[N+](=O)[O-])c(C)o1`, for which the inhibition is 1.55%.

On to `Cc1cccc(C(=O)c2cccc(C)c2)c1`, for which the inhibition is 1.11%.

Take `O=C(NCc1ccccc1)C1CCCN(c2nc3ccsc3c(=O)s2)C1` (stereo not given): the inhibition was 3.39%.

Consider `Cc1ccc(-n2c(O)c(C=Nc3ccc(S(=O)(=O)Nc4ncccn4)cc3)c3ccccc3c2=O)cc1C`, for which the inhibition was 7.54%.

In the case of `CCOc1cc(/C=C2/C(=N)N3OC(C)=CC3=NC2=O)ccc1OC`, the inhibition is 4.09%.

Turning to `COC(=O)C(C)NC(=O)COc1ccc2ccccc2c1` (stereo not given), the inhibition is 1.01%.

As for `Cc1cc(OC(=O)c2ccccc2Cl)ccc1N1C(=O)CCC1=O`, the inhibition was -1.28%.

As for `Cc1cc2c(c(=O)n1Cc1ccco1)C(c1ccccc1)C(C#N)=C(N)O2` (stereo not given), the inhibition is 2.82%.

On to `COc1ccccc1N1CCN(C(=O)c2cc3c(-c4ccc(Cl)cc4)nn(C)c3s2)CC1`, for which the inhibition was 5.62%.

As to `COc1cccc(NC(=O)c2ccc3c(SCC(=O)O)c4c(nc3c2)CCCC4)c1`, the inhibition is 6.04%.

For `Cn1c2ccccc2c(=O)c2c(O)cccc21`, the inhibition is 11.3% (active).

For the molecule `CCS(=O)(=O)Nc1ccc(C2=NN(C(C)=O)C(c3cccs3)C2)cc1` (stereo not given), the inhibition is -0.12%.

Take `CC(C)Oc1ccccc1C(=O)NC(CO)C(=O)O` (stereo not given): the inhibition was 1.42%.

As for `CCn1c(SCC(=O)N/N=C/C=C/c2ccccc2[N+](=O)[O-])nnc1-c1ccccc1`, the inhibition was 0.99%.

On to `COc1ccc(S(=O)(=O)NCc2ccc(C(=O)N(C)Cc3ccco3)cc2)cc1`, for which the inhibition was 0.12%.

`COc1ccc(C)cc1NC(=O)Nc1ccccc1SC`: the inhibition was 3.85%.

Take `Cc1ccc(C2CC(=O)NC(SCC(=O)OCc3ccccc3)=C2C#N)o1` (stereo not given): the inhibition was 0.38%.

As for `Cc1nn(-c2ccccc2)c(C)c1/C=C/C(=O)OC(C)C(N)=O` (stereo not given), the inhibition is 1.08%.

With `O=C(CSCc1ccc(Br)cc1)Nc1ccc(S(=O)(=O)N2CCCCCC2)cc1`, the inhibition is 19.5% (active).

With `CCCSc1nc2c(c(=O)n(C)c(=O)n2C)n1Cc1ccc(C)cc1`, the inhibition was 8.43% (active).

On to `COc1ccc(OCC(=O)OCC(=O)Nc2ccc(S(=O)(=O)N3CCCCC3)cc2)cc1`, for which the inhibition was 4.54%.

As to `O=C(COC(=O)c1ccccc1C(=O)N1CCN(c2ccccc2)CC1)NCc1ccccc1`, the inhibition is 1.15%.

Regarding `Cc1ccc(C(=O)/C=C/c2c(C)nn(-c3ccccc3)c2Cl)cc1`, the inhibition was 14.1% (active).

As to `COc1cc(C)c(S(=O)(=O)N2CCOCC2)c(C)c1C`, the inhibition was 0.98%.

Take `CCCNC(=O)OC[C@H]1O[C@H](CCO/N=C/[C@@H](NS(=O)(=O)c2ccc(C)cc2)[C@H](C)/C=C/CC(=O)OC)C=C[C@@H]1Oc1ccc(OC)cc1`: the inhibition is 14.8% (active).

As for `Cc1cc(C)n(Cc2cnc(N3CCOCC3)s2)n1`, the inhibition is 0.36%.

As for `COCCNC(=O)/C(C#N)=C/c1nc(N(C)C)n(-c2ccc(F)cc2)c1Cl`, the inhibition is 0.24%.

With `CCCCOC(=O)Nc1sc2nc(C)cc(C)c2c1-n1cccc1`, the inhibition is 9.53% (active).

For `COc1ccc([N+](=O)[O-])cc1NC(=O)c1ccc(N(Cc2ccccc2C)S(C)(=O)=O)cc1`, the inhibition was 4.39%.

In the case of `C=CCOC(=O)C1=C[C@@H](c2ccccc2)C[C@@H](OCc2ccc(CO)cc2)O1`, the inhibition was 1.5%.

In the case of `COc1ccc(CCNC2=C(Cl)C(=O)N(Cc3ccccc3)C2=O)cc1OC`, the inhibition was 8.57% (active).

`CC(C)CCN1C(=O)c2ccc(C(=O)Nc3cccc(S(N)(=O)=O)c3)cc2C1=O`: the inhibition was 9.03% (active).

Regarding `Cc1cc(C)cc(NC(=O)CSc2ccccc2)c1`, the inhibition was 1.47%.

As for `Cc1c(C=O)c2ccccc2n1CC(=O)O`, the inhibition is 0%.

Consider `O=C(O)c1cnn2c(C(F)(F)F)cc(-c3ccccc3)nc12`, for which the inhibition is 0.53%.

In the case of `C/C=N/NC(=O)CCCC(=O)N/N=C/C`, the inhibition is 0.88%.

As to `CCOC(=O)N1CCN(C(=O)c2cc3c(ccc4ccccc43)oc2=O)CC1`, the inhibition is 4.45%.

`COc1ccccc1CNC(=O)CNC(=O)c1cn(-c2ccccc2OC)c(=O)c2ccccc12`: the inhibition is 1.48%.

Take `COc1ccc(/C=C2\SC(=N)N(c3ccc(F)cc3)C2=O)cc1`: the inhibition was 2.04%.

As for `COc1ccc(C2CC(c3cccs3)=NN2c2ccc(F)cc2)cc1OC` (stereo not given), the inhibition was 2.78%.

For the molecule `Nc1nc(-c2sc3nc4c(cc3c2N)CCCC4)nc(N2CCOCC2)n1`, the inhibition was 5.88%.

Turning to `COC(=O)Cc1ccc(N(Cc2ccccc2F)S(=O)(=O)c2ccc(Br)cc2)cc1`, the inhibition is 6.05%.

As to `Cc1noc(NS(=O)(=O)c2ccc(NC(=O)C34CCC(CC3)C4)cc2)c1C`, the inhibition is 2.19%.

In the case of `CCC1C(=O)c2ccccc2N(C)C1=O` (stereo not given), the inhibition is 0.28%.

`CCOC(=O)C1CCCN(C(=O)/C=C/c2ccc(OC)cc2)C1` (stereo not given): the inhibition was 0.37%.

For `COCC(C)NCc1cc(Br)ccc1OC` (stereo not given), the inhibition was 1.56%.

Turning to `Cc1ccc(CCC(=O)Nc2ncc(Cc3cc(Cl)ccc3Cl)s2)o1`, the inhibition was 14% (active).

With `COC(=O)CSc1nc(C2CC2)nc2ccccc12`, the inhibition is -0.4%.

Regarding `C/C(CC(=O)N1CCN(C=O)CC1)=N\NC(=O)c1ccc(Br)cc1`, the inhibition was 2.35%.

Consider `CC(=O)C1C(c2ccc(Cl)cc2)c2c(n[nH]c2C)CC1(C)O` (stereo not given), for which the inhibition was -0.49%.

In the case of `Cc1cc(C)c2c(-n3cccc3)c(NC(=O)OCc3ccccc3)sc2n1`, the inhibition is 5.58%.

Regarding `CSc1ncccc1C(=O)Nc1nc2ccc(F)cc2s1`, the inhibition is 2.36%.

For the molecule `COc1ccc(C(=O)CSc2nnc(COc3ccccc3)n2Cc2ccco2)cc1`, the inhibition was 9.29% (active).

With `COc1ccccc1-n1c(=S)[nH]c2c(sc(=S)n2-c2ccc(C)cc2C)c1=O`, the inhibition was 9.12% (active).

Regarding `Cc1ccc(OC(=O)c2ccccc2C(=O)OCC(F)(F)C(F)F)cc1`, the inhibition is 8.9% (active).

For `CC(=O)Nc1ccc(Nc2nc3c(S(=O)(=O)c4ccc(C)c(C)c4)nnn3c3ccccc23)cc1`, the inhibition was 7.93%.

On to `CCc1nnc(NC(=O)c2cccs2)s1`, for which the inhibition is 1.49%.

In the case of `COc1cccc(NC(=O)CN(C)C(C)C(=O)Nc2ccc(C#N)cc2)c1` (stereo not given), the inhibition was 1.87%.

For `C/C(=N\NC(=O)c1cccnc1)c1ccc(-n2ccnc2)cc1`, the inhibition is 2.36%.

Regarding `Cc1cccc(CN2CCN(Cc3cnn(-c4ccccc4F)c3)CC2CCO)n1` (stereo not given), the inhibition is -0.13%.
